# Reference: PubChem BioAssay (EPA / NIEHS)
# Inconclusive results are not listed. The source made the active and inactive calls. The calls were made as follows, unless noted: active = hit-call score of the fitted dose curve at least 0.9, where 1 is the maximum; inconclusive = response in the unintended direction; inactive = score below 0.9.
# Tests used:
# [1] = molecular target: Bile acid receptor (Homo sapiens) (UniProt Q96RI1); experiment: OT_FXR_FXRSRC1_0480: Odyssey Thera (OT) 8-hour HEK293T Protein-Complementation Assay for Farnesoid X receptor/SRC-1 Co-activator (AID 2283383)
# In short: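 Readings were taken 8 h after dosing HEK293T cells in a split-reporter complementation format pairing FXR with SRC-1. Increased fluorescence relative to DMSO-treated wells defined activity.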
# [2] = molecular target: Bile acid receptor (Homo sapiens) (UniProt Q96RI1); experiment: OT_FXR_FXRSRC1_1440: Odyssey Thera (OT) 24-hour HEK293T Protein-Complementation Assay for Farnesoid X receptor/SRC-1 Co-activator (AID 2283384)
# In short: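 Single endpoint, analysed for increased fluorescence against DMSO controls. HEK293T cells carrying FXR and SRC-1 linked to complementary reporter halves were exposed to chemicals for 24 h before reading.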
# [3] = system: Thyroperoxidase (TPO), gene 54314; experiment: CCTE_Simmons_AUR_rTPO: CCTE's Amplex UltraRed Assay for Thyroperoxidase (TPO) Inhibition, Simmons Lab (AID 2283662);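 also: potency for loss of signal meaning inhibition of peroxidase activity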
# In short: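 Endpoint is decreased Amplex UltraRed fluorescence after a 30-min, 37C reaction of rat thyroid microsomes with 300 uM H2O2. Eight test concentrations (5 nM–87.5 uM final) in 0.5% DMSO, three biological replicates each.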
# [4] = CCTE_Simmons_CellTiterGLO_HEK293T: Viability Assessment in CCTE's Assays for Thyroperoxidase (TPO) Inhibition, Simmons Lab (AID 2283665);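 as to AC50: cells exposed to compound for 24 h before readout; actives reduce ATP signal below DMSO vehicle meaning cytotoxicity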
# In short: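 ATP depletion measured in HEK293T cells after 24 h dosing (8 concentrations, 5 nM–87.5 uM final; DMSO 0.5%) using CellTiter-Glo luminescence; curves fit for loss of signal against DMSO baseline.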
# [5] = molecular target: Luciferin 4-monooxygenase (Photinus pyralis) (UniProt P08659); experiment: CCTE_Simmons_QuantiLum_inhib_2: CCTE's Firefly Luciferase Inhibition Assay, Simmons Lab (AID 2283767)
# In short: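 Eight-point titrations of each chemical, 5 nM–87.5 uM final in 0.5% DMSO, were run in three biological replicates against recombinant luciferase for 30 min at 37C. Bioluminescence signal loss, read on reagent injection, gave the inhibition endpoint.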
# [6] = CCTE_Deisenroth_AIME_384WELL_CTox_Inactive: Cytotoxicity Assessment (CTOX) in CCTE's 384-well Estrogen Receptor Transactivation Assay without AIME metabolic competence (metabolism negative), Deisenroth Lab (AID 2284039);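 also: cell viability via live-cell protease substrate cleaved to fluorescent probe; cells exposed 24 h to medium preincubated 2 h with alginate-water beads without S9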
# In short: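 Fluorescence from a live-cell protease substrate, read after 24 h in VM7Luc4E2 cells, indicated viability. Test medium came from a 2 h AIME step without hepatic S9 (alginate-water microspheres); concentrations spanned 0.002 - 200 uM, single technical replicate per run.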
# [7] = read-out: Vascular cell adhesion molecule 1 (VCAM1), VCAM1 (gene 7412); experiment: BSK_MyoF_VCAM1: BioMAP Diversity Plus: MyoF Assay for Vascular cell adhesion molecule 1 (VCAM1) Biomarker Activity (AID 2284231; active = hit-call score of the fitted dose curve at least 0.9, where 1 is the maximum; inactive = score below 0.9); conditions: primary human lung fibroblasts
# In short: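 Primary human lung fibroblasts were dosed with test chemical for 24 h, then cell-surface VCAM-1 was measured by ELISA. Activity was fitted in the positive direction against DMSO as negative control and baseline.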
# [8] = read-out: Plasminogen activator inhibitor-1 (PAI1), SERPINE1 (gene 5054); experiment: BSK_MyoF_PAI1: BioMAP Diversity Plus: MyoF Assay for Plasminogen activator inhibitor-1 (PAI1) Biomarker Activity (AID 2284256; active = hit-call score of the fitted dose curve at least 0.9, where 1 is the maximum; inactive = score below 0.9;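 as to outcome: PAI-1 protein level measured by ELISA in fibroblast cultures; PAI-1 read 24 h after compound addition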); conditions: primary human lung fibroblasts
# In short: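 ELISA read-out of PAI-1 from primary human lung fibroblast cultures 24 h after dosing; gain-of-signal fit versus DMSO control.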
# [9] = BSK_MyoF_SRB: Viability Assessment in the BioMAP Diversity Plus: MyoF Assay (AID 2284267; active = hit-call score of the fitted dose curve at least 0.9, where 1 is the maximum; inactive = score below 0.9;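 also: total protein by SRB absorbance in parallel cultures as cytotoxicity measure; cells assessed 24 h after compound addition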); conditions: primary human lung fibroblasts
# In short: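 In this viability endpoint, fibroblasts from human lung are treated for 24 h, TCA-fixed, SRB-stained (0.1%) and read at 560 nm. Gain of signal relative to DMSO defines activity.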
# [10] = read-out: Matrix Metallopeptidase 1 (MMP1), MMP1 (gene 4312); experiment: BSK_MyoF_MMP1: BioMAP Diversity Plus: MyoF Assay for Matrix Metallopeptidase 1 (MMP1) Biomarker Activity (AID 2284268; active = hit-call score of the fitted dose curve at least 0.9, where 1 is the maximum; inactive = score below 0.9); conditions: primary human lung fibroblasts
# In short: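 ELISA readout of MMP1 in primary human lung fibroblast cultures, 24 h post-dosing. Gain of signal versus DMSO vehicle control defines activity. Parallel SRB staining (0.1% after 10% TCA fixation, 560 nm) flags overt cytotoxicity.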
# [11] = read-out: TIMP metallopeptidase inhibitor 1 (TIMP1), TIMP1 (gene 7076); experiment: BSK_MyoF_TIMP1: BioMAP Diversity Plus: MyoF Assay for TIMP metallopeptidase inhibitor 1 (TIMP1) Biomarker Activity (AID 2284269; active = hit-call score of the fitted dose curve at least 0.9, where 1 is the maximum; inactive = score below 0.9); conditions: primary human lung fibroblasts
# In short: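 TIMP-1 levels were determined by ELISA in human lung fibroblasts treated for 24 h. DMSO served as negative control and baseline for upward curve fitting.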
# [12] = molecular target: human Retinoic Acid Receptor beta (RARb), RARB (gene 5915) (UniProt P10826); experiment: ATG_RARb_TRANS: Attagene TRANS-FACTORIAL HepG2 Assay for human Retinoic Acid Receptor beta (AID 2283004)
# In short: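 HepG2 cells transiently transfected with multiplexed GAL4-UAS reporter units expressing chimeric NR–Gal4 fusions; 24 h compound exposure. Reporter mRNA quantified by RT-PCR, 6-FAM labelling, HpaI digestion and capillary electrophoresis; gain-of-signal fitted against DMSO baseline.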
# [13] = molecular target: Retinoic acid receptor alpha (Homo sapiens) (UniProt P10276); experiment: ATG_RARa_TRANS: Attagene TRANS-FACTORIAL HepG2 Assay for human Retinoic Acid Receptor alpha (RARa) (AID 2283005)
# In short: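 HepG2 cells transiently transfected with multiple reporter units expressing chimeric RARα-GAL4 fusion, with GAL4-UAS-driven reporters. After 24 h compound exposure, reporter mRNA induction quantified by RT-PCR and capillary electrophoresis with fluorescent labeling; gain-of-signal fitted relative to DMSO control.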
# [14] = molecular target: human Retinoic Acid Receptor gamma (RARg), RARG (gene 5916) (UniProt P13631); experiment: ATG_RARg_TRANS: Attagene TRANS-FACTORIAL HepG2 Assay for human Retinoic Acid Receptor gamma (RARg) (AID 2283009)
# In short: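 Gain-of-signal relative to DMSO is reported from fluorescent capillary electrophoresis of RT-PCR reporter products. These came from HepG2 cells expressing transfected RARg-GAL4 chimeras with UAS reporters, harvested 24 h after dosing.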
# [15] = molecular target: human Ephrin type-A Receptor 1 (EphA1), EPHA1 (gene 2041) (UniProt P21709); experiment: NVS_ENZ_hEphA1: NovaScreen (NVS) Enzymatic Assay for human Ephrin type-A Receptor 1 (EphA1) (AID 2283158);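 also: activity is signal loss versus DMSO meaning EphA1 kinase inhibition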
# In short: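 Cell-free enzymatic assay with recombinant EphA1 and fluorescent substrate; product separated by electrophoretic mobility shift, fluorescence intensity read 1 hour after dosing. Loss of signal versus DMSO baseline; primary duplicate screen at 25 uM, actives followed to 50 uM top concentration.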
# [16] = molecular target: Nuclear receptor subfamily 1 group I member 3 (Homo sapiens) (UniProt Q14994); experiment: ATG_CAR_TRANS: Attagene TRANS-FACTORIAL HepG2 Assay for human Constitutive Androstane Receptor (CAR) (AID 2282969); conditions: HepG2 Attagene TRANS-FACTORIAL CAR reporter;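 also: activators raise reporter mRNA above DMSO so AC50 marks induction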
# In short: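 Steps: transient transfection of HepG2 with multiple GAL4-UAS reporter units; 24 h compound incubation; RNA isolation, RT-PCR, 6-FAM primer extension, HpaI digest; capillary electrophoresis. Gain-of-signal relative to DMSO negative control.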
# [17] = CCTE_Deisenroth_AIME_384WELL_CTox_Active: Cytotoxicity Assessment (CTOX) in CCTE's 384-well Estrogen Receptor Transactivation Assay with AIME metabolic competence (metabolism positive), Deisenroth Lab (AID 2284037);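 also: chemicals first conditioned 2 h by alginate-bound induced rat liver S9 before cells; activity means signal loss indicating cell death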
# In short: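 VM7Luc4E2 breast cells received medium pre-incubated 2 h with chemical over alginate microspheres holding induced male Sprague Dawley rat liver S9; viability read 24 h later by protease-substrate fluorescence. Loss of signal, bidirectional fit, 0.002–200 uM.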
# [18] = molecular target: rat Thyrotropin Releasing Hormone Receptor (TRH), Trhr (gene 25570) (UniProt Q01717); experiment: NVS_GPCR_rTRH: NovaScreen (NVS) G Protein-Coupled Receptor Assay for rat Thyrotropin Releasing Hormone Receptor (TRH) (AID 2283329);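 also: hit means lower bound tracer signal versus DMSO baseline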
# In short: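 Test compounds are screened at 25 uM in duplicate against radioligand binding in rat forebrain membranes, with active pairs followed up over a concentration range. Detection uses filter-based radiodetection after a 4 h exposure.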
# [19] = molecular target: Androgen receptor (Homo sapiens) (UniProt P10275); experiment: ATG_AR_TRANS: Attagene TRANS-FACTORIAL HepG2 Assay for human Androgen Receptor (AR) (AID 2282973); conditions: HepG2 Attagene TRANS-FACTORIAL AR reporter transcription
# In short: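 HepG2 cells transiently transfected with multiplexed GAL4-UAS reporter units and chimeric NR-Gal4 fusion; 24 h compound exposure. Reporter mRNA measured by RT-PCR, 6-FAM labelling, HpaI digestion and capillary electrophoresis; gain-of-signal fitted relative to DMSO baseline.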
# Sequence of Nuclear receptor subfamily 1 group I member 3 (Homo sapiens) (Q14994 whole entry, looked up, the tested form may be a part): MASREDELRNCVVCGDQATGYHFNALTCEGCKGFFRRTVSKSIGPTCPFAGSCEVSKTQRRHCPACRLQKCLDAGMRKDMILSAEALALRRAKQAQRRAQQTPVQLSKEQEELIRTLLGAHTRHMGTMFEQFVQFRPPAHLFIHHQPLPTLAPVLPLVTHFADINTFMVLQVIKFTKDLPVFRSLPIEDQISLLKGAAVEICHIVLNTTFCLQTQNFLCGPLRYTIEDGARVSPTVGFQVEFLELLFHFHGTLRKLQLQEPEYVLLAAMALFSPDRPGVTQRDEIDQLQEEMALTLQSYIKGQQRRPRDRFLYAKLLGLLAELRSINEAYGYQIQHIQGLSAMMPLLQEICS
# Sequence of human Retinoic Acid Receptor gamma (RARg), RARG (gene 5916) (P13631 whole entry, looked up, the tested form may be a part): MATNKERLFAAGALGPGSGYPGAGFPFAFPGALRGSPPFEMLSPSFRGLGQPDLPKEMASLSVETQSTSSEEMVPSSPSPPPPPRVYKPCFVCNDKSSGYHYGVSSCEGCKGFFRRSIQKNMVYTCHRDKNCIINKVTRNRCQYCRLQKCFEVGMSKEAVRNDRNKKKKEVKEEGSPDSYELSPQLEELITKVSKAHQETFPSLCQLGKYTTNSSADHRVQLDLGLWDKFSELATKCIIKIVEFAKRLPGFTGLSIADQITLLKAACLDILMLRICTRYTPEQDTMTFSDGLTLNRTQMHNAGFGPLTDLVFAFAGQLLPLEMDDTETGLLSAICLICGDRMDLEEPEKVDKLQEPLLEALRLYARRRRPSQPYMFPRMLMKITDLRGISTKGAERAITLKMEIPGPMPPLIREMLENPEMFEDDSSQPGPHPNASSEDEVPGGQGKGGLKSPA
# Sequence of Androgen receptor (Homo sapiens) (P10275 whole entry, looked up, the tested form may be a part): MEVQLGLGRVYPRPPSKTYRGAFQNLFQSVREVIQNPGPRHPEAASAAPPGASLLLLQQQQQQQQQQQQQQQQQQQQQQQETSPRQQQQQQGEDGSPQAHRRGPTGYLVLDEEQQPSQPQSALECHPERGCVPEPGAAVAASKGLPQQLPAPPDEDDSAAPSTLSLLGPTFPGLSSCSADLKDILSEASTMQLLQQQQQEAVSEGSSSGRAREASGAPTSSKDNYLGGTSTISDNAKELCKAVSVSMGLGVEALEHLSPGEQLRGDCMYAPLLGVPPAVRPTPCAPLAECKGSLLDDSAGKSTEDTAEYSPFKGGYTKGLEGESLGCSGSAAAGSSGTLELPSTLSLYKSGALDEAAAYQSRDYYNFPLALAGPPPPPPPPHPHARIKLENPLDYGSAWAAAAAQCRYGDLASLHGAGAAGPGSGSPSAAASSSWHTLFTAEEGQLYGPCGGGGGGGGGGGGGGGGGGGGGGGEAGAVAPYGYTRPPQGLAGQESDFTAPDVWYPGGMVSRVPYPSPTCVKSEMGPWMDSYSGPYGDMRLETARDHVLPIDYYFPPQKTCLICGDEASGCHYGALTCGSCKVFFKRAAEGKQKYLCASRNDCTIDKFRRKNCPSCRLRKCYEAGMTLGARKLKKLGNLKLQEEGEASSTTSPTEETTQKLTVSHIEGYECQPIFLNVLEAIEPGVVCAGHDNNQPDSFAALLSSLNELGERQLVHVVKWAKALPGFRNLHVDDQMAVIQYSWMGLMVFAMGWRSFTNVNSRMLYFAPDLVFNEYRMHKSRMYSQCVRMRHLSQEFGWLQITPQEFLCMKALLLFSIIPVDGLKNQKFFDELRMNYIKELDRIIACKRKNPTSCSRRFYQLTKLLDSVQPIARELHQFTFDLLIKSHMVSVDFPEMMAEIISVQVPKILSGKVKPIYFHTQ
# Sequence of Bile acid receptor (Homo sapiens) (Q96RI1 whole entry, looked up): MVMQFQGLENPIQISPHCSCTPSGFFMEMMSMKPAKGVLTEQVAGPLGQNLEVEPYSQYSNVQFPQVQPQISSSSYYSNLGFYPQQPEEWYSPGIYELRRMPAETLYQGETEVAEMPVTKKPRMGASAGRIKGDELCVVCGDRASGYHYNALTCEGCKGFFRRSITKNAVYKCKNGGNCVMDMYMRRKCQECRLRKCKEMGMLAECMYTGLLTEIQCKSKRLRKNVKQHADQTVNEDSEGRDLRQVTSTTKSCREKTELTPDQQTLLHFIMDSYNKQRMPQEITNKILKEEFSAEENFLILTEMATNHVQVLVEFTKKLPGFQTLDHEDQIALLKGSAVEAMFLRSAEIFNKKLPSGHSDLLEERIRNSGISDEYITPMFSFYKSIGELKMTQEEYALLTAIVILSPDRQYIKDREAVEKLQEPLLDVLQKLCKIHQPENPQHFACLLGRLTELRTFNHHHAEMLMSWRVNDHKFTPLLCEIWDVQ
# Sequence of human Retinoic Acid Receptor beta (RARb), RARB (gene 5915) (P10826 whole entry, looked up, the tested form may be a part): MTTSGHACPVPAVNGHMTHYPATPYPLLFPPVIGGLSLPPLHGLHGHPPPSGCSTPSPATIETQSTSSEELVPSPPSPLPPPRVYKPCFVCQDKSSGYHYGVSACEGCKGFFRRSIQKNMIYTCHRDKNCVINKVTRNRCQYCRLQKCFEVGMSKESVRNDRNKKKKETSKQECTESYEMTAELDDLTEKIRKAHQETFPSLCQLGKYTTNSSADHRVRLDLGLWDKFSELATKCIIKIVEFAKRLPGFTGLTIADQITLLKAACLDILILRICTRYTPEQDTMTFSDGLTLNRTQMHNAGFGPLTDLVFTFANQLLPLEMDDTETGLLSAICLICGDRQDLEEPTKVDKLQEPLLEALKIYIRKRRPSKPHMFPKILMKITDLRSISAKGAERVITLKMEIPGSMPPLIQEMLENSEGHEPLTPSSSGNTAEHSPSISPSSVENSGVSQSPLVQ
# Sequence of Retinoic acid receptor alpha (Homo sapiens) (P10276 whole entry, looked up, the tested form may be a part): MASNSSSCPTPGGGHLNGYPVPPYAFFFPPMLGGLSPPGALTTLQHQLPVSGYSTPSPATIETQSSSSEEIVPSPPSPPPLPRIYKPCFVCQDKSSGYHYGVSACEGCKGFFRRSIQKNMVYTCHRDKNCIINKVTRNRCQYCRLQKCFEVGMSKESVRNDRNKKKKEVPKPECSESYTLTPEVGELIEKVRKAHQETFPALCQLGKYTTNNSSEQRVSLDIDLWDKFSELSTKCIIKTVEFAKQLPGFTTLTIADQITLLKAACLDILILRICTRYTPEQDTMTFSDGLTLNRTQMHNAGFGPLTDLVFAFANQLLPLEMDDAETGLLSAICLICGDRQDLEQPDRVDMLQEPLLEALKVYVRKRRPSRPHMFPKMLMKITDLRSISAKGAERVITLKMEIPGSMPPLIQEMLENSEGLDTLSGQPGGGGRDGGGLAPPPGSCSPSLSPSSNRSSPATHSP
# Sequence of Luciferin 4-monooxygenase (Photinus pyralis) (P08659 whole entry, looked up): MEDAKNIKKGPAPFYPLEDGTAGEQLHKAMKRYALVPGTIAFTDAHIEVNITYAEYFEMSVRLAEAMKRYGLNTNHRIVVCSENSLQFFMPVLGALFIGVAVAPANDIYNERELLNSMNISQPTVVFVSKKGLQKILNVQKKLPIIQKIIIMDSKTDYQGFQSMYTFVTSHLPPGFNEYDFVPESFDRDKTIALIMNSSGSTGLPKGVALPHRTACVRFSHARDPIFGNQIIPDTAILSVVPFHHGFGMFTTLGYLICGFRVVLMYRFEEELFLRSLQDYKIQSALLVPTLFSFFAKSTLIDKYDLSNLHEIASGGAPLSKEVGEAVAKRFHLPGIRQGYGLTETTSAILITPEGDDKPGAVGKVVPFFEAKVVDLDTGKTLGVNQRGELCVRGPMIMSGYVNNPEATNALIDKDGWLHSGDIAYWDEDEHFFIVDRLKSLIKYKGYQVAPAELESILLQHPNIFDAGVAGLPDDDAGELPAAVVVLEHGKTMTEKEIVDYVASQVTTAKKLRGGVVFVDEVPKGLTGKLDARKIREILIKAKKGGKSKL
# Sequence of human Ephrin type-A Receptor 1 (EphA1), EPHA1 (gene 2041) (P21709 whole entry, looked up): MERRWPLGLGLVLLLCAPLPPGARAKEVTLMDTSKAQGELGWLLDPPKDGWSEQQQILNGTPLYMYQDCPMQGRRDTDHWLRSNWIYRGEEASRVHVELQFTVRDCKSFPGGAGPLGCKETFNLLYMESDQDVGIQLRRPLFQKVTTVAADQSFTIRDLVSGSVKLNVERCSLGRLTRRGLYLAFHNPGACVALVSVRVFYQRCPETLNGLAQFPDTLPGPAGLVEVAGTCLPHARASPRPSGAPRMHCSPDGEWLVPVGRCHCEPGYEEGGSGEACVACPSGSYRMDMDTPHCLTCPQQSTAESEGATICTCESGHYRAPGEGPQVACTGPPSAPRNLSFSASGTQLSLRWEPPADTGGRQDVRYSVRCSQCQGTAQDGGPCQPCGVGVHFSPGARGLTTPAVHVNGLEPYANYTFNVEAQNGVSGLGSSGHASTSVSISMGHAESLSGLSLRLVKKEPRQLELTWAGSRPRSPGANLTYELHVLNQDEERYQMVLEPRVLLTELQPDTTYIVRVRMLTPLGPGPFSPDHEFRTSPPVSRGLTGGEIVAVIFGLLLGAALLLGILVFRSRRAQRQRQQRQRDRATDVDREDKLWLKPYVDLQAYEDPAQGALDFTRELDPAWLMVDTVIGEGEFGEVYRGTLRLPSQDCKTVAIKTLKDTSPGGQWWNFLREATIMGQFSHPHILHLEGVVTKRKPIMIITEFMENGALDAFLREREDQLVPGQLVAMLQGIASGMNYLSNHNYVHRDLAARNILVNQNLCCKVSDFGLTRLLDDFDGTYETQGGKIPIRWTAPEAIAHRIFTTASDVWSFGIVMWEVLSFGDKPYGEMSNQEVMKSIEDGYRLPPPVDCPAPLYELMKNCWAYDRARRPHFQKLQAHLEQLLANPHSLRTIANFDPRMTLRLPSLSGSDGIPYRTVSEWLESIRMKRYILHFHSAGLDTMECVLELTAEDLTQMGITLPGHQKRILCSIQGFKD
smiles,measurement,setting,value
CC(Cc1ccc(C(C)(C)C)cc1)CN1C[C@@H](C)O[C@@H](C)C1 (stereo not given in full),AC50,[1],11.3 µM (active)
O=P(O)(Oc1ccccc1)Oc1ccccc1,outcome,[2],inactive
CC1CCCC1.[C-]#[O+].[C-]#[O+].[C-]#[O+].[Mn],AC50,[3],26.4 µM (active)
same,outcome,[4],inactive
same,outcome,[5],inactive
Nc1cc(Cl)cc(Cl)c1,outcome,[2],inactive
same,AC50,[3],17.1 µM (active)
same,outcome,[4],inactive
same,outcome,[5],inactive
CCOP(O)OCC,outcome,[6],inactive
CCCOC(=O)c1ccccc1C(=O)OCCC,outcome,[7],inactive
same,outcome,[8],inactive
same,outcome,[9],inactive
same,outcome,[10],inactive
same,outcome,[11],inactive
O=C(CCl)c1ccccc1,outcome,[12],inactive
same,outcome,[13],inactive
same,outcome,[14],inactive
same,AC50,[3],43.8 µM (active)
same,AC50,[4],43.8 µM (active)
same,outcome,[5],inactive
CCC[N+](=O)[O-],AC50,[15],25 µM (active)
CC(C)(O)C#N,outcome,[16],inactive
same,outcome,[12],inactive
same,outcome,[13],inactive
same,outcome,[14],inactive
same,outcome,[2],inactive
same,AC50,[3],36.7 µM (active)
same,outcome,[4],inactive
same,outcome,[5],inactive
O=[N+]([O-])c1ccc(Cl)cc1,outcome,[15],inactive
same,outcome,[17],inactive
same,outcome,[6],inactive
CCOP(=O)(OCC)OCC,outcome,[16],inactive
same,outcome,[12],inactive
same,outcome,[13],inactive
same,outcome,[14],inactive
CC(C)(c1cc(Cl)c(O)c(Cl)c1)c1cc(Cl)c(O)c(Cl)c1,outcome,[18],inactive
same,AC50,[3],19.8 µM (active)
same,AC50,[4],90.8 µM (active)
same,outcome,[5],inactive
same,AC50,[17],159 µM (active)
same,AC50,[6],153 µM (active)
same,AC50,[8],9.2 µM (active)
same,AC50,[9],16.5 µM (active)
same,outcome,[10],inactive
same,AC50,[11],9.55 µM (active)
CC(C)C(=O)Cl,outcome,[19],inactive
C[C@]12CC[C@H](O)C[C@H]1CC[C@@H]1[C@@H]2C[C@@H](O)[C@]2(C)[C@@H](C3=CC(=O)OC3)CC[C@]12O,outcome,[19],inactive
CNC(=N[N+](=O)[O-])NCC1CCOC1 (stereo not given),outcome,[18],inactive
same,outcome,[2],inactive
same,outcome,[17],inactive
Cc1ccc(C)c2ccccc12,outcome,[16],inactive
same,outcome,[19],inactive
same,outcome,[1],inactive
same,outcome,[2],inactive
same,outcome,[17],inactive
same,outcome,[6],inactive
CC(C)C#N,outcome,[13],inactive
same,outcome,[14],inactive
